From PubChem BioAssay
A selection: hits, their analogues and other compounds. The true share with any hit is near 28%.
CYP2C19 inh: blocks human cytochrome P450 2C19. P33261. CYP2C19 Supersomes, luciferin-H EGE luminescence, 30 min. inhibition, % at 5 µM. 21% of 96,000 active. AID 778;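 active = CYP2C19 inhibition above a set limit at 5 µM in the primary screen, cut at about 50% in these data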;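 note: plate controls were negative control wells for no effect and 2.5 mM tranylcypromine positive control for full effect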
CYP2C9 inhib: inhibitors of human CYP2C9; P11712; CYP2C9 Supersomes, luciferin-H conversion, luminescence; inhibition, % at 5 µM; 20% of 96,000 active; AID 777;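 active = blocking of liver enzyme CYP2C9 beyond about 50% at 5 µM, limit read from the data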
CYP2C19 activ: cytochrome P450 2C19 (human) activation; P33261; recombinant CYP2C19, luciferin-H EGE luminescence; active compounds read high; 0 = fully inhibited enzyme, 1 = untreated enzyme; activation factor at 5 µM; 96,000 tested, under 10 active; AID 1025;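 active = activation factor of at least 2 at 5 µM in the primary screen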;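 note: 0 = wells with 2.5 mM tranylcypromine and 1 = vehicle-only wells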
CYP2C9 activ: activators of human CYP2C9; recombinant CYP2C9, luciferin-H conversion, luminescence; active compounds read high; factor 1 = untreated enzyme, 0 = blocked; activation factor at 5 µM; 1.4% of 96,000 active; AID 1024;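 active = activation factor of 2 or more for CYP2C9 at a 5 µM dose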;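 note: 0 = sulfaphenazole-blocked wells and 1 = vehicle-only wells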
PTK2B oligo ant: Pyk2 (human) oligomerization antagonism; Q14289; Q293 cells, Pyk2 FERM NanoBiT luminescence; active compounds read low; z-score (the deposit names both 25 µM and 10 µM); 0.83% of 99,000 active; AID 1347419;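 active = Z-score of -3 or lower, scaled per plate to the spread of control and sample wells; inactive = z-score above -3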;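 note: negative z-score means lost luminescence so less FERM oligomerization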
Target sequence (Q14289 whole entry, looked up): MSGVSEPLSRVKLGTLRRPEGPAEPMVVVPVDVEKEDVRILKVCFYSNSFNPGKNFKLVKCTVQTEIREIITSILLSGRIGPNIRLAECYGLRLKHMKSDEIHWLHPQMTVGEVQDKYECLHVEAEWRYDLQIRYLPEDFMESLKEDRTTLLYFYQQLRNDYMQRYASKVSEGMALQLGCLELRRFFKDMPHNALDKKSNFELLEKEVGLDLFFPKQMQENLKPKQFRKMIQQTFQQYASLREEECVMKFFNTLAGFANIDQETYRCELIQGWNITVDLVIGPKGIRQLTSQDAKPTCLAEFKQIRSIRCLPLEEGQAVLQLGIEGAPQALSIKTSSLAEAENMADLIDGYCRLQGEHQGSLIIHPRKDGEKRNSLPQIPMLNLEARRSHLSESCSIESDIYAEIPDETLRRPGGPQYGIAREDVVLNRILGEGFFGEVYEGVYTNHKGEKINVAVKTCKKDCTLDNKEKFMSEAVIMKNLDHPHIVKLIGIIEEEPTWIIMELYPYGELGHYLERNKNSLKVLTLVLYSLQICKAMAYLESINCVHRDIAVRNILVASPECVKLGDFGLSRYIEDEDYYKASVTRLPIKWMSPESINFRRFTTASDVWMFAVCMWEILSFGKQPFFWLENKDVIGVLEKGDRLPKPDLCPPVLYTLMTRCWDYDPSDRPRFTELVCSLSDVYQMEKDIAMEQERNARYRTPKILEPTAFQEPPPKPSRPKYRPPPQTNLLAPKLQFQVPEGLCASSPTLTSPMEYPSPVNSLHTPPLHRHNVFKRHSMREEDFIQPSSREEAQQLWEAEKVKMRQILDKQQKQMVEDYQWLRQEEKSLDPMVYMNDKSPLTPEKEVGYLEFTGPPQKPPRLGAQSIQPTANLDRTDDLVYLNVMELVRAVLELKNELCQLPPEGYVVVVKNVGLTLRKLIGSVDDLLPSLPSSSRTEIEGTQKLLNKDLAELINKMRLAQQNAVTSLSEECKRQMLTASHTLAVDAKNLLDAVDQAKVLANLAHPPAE
Active calls of the source: *; nt = no result given.

SMILES	CYP2C19 inh	CYP2C9 inhib	CYP2C19 activ	CYP2C9 activ	PTK2B oligo ant
O=C(CN(C(=O)c1ccco1)c1cccc(F)c1)NCc1ccc(F)cc1	78.4*	34.8	0.2	0.7	0.03
CC(NC(=O)CCCCCN1C(=O)c2ccccc2C1=O)c1ccc2c(c1)CCCC2 (stereo not drawn)	49.4	91.5*	0.5	0.1	0.33
COCCOC(=O)c1c(C)oc2ccc(OC(=O)c3cccs3)cc12	71.3*	97.5*	0.3	0	1.55
CC(NS(=O)(=O)c1ccccc1)C(=O)NCc1ccco1 (stereo not drawn)	43.8	2.8	0.6	1	0.46
O=C(Cn1nc(-c2ccc(Cl)cc2)ccc1=O)NCc1ccc2c(c1)OCO2	52.4*	76.9*	0.5	0.2	nt
CCn1c2ccccc2c2nnc(SCc3cc(=O)n4ccsc4n3)nc21	87.0*	65.4*	0.1	0.3	nt
CC(=N\Nc1ccccc1)/C(=N/O)C(=O)Nc1ccccc1	6.6	-0.1	0.9	1	0.43
CCSc1nnc(NC(=O)CSc2nc3c(c(=O)n2C)SC(C)C3)s1 (stereo not drawn)	33.9	62.5*	0.7	0.4	-1.32
Cc1ccc2[nH]c(=O)c(CN(Cc3cccnc3)C(=O)c3ccncc3)cc2c1	90.7*	80.0*	0.1	0.2	0.57
O=C(O)c1cc(S(=O)(=O)N2CCCCC2)ccc1F	-10.2	-24.7	1.1	1.2	1.25
CNC(=O)c1csc(-c2ccc(C)cc2)n1	12.7	29.2	0.9	0.7	0.36
CCOc1ccc(CNC(=O)C2CCN(S(=O)(=O)CC)CC2)cc1OC	-7.3	-4.5	1.1	1	0.67
Cc1ccc(-c2c(C#N)c(N)nc3c2CCCCCC3)o1	17.5	22.1	0.8	0.8	-1.1
CCCOC(=O)Nc1nnc(CCC)s1	4.9	10.3	1	0.9	-0.15
CC(Sc1nnc(Cc2cccs2)n1C1CCCCC1)C(=O)N1CCc2ccccc21 (stereo not drawn)	77.6*	76.1*	0.2	0.2	0.03
Cc1ccc(-n2c(O)c(C=NC3CCS(=O)(=O)C3)c3ccccc3c2=O)cc1 (stereo not drawn)	5.5	7.9	0.9	0.9	0.45
CCNc1nc(NCC)nc(SCCOC(=O)COc2ccc(Cl)cc2Cl)n1	12.1	18.2	0.9	0.8	0.63
CCOC(=O)c1c(C2CC2)csc1NC(C)=O	17.2	33.7	0.8	0.7	0.41
CCOC(=O)N1CCC(n2c(SCC(=O)OCc3ccccc3)nc3ccsc3c2=O)CC1	37.7	47.2	0.6	0.5	-1.84
Cc1noc(C)c1C(=O)OC(C(=O)NC1CCCC1)c1ccc(F)cc1 (stereo not drawn)	37.1	46.9	0.6	0.5	-0.41
CCCCOc1cccc(-c2cc(C(=O)NNC(=S)NCC)c3ccccc3n2)c1	-3.7	11.4	1	0.9	-0.05
CC1Cc2nc(SCC(=O)Nc3ccc4c(c3)OCO4)n(CCc3ccccc3)c(=O)c2S1 (stereo not drawn)	44.3	84.8*	0.6	0.2	nt
C=CCOC(=O)C1=C(C)Nc2nnnn2C1c1cccc(OC)c1OC (stereo not drawn)	58.6*	83.1*	0.4	0.2	-1.58
Cc1ccc2cc(CN(Cc3ccccc3)Cc3nnnn3C3CCCC3)c(=O)[nH]c2c1	86.7*	81.5*	0.1	0.2	-1.65
Cc1cc(C(=O)CSc2nnc(-c3ccncc3)n2-c2ccccc2)c(C)n1C	84.2*	33.5	0.2	0.7	-0.28
SMILES	CYP2C19 inh	CYP2C9 inhib	CYP2C19 activ	CYP2C9 activ	PTK2B oligo ant
N#CNC1=NCN(Cc2ccccc2)CN1	-7.9	-12.2	1.1	1.1	-0.02
O=S1(=O)c2cccc3cccc(c23)N1Cc1nnc(-c2ccccc2Br)o1	92.9*	-47.2	0.1	1.5	-1.2
CCC(C)C(NC(=O)c1ccccc1NC(=O)c1ccc(OC)cc1)C(=O)NCc1ccco1 (stereo not drawn)	76.1*	89.0*	0.2	0.1	-1.62
COc1ccccc1OCC(=O)Nc1ccc(S(=O)(=O)N2CCCCCC2)cc1	86.5*	79.6*	0.1	0.2	-0.2
CC(=O)Nc1cc(S(=O)(=O)Nc2ccccc2C)c(C)cc1C	51.0*	-32.4	0.5	1.3	-0.27
Cc1cc(C)c(OC2(c3ccccc3)OC(=O)c3ccccc32)c(C)c1 (stereo not drawn)	53.8*	54.8*	0.5	0.5	-0.23
Cc1cc(C(=O)CSc2nnc(-c3ccco3)o2)c(C)n1-c1ccc2c(c1)OCCO2	13.1	46.9	0.9	0.5	-0.31
O=C(CSc1nc2ccccc2c(=O)n1-c1cccc(C(F)(F)F)c1)NC1CC1	51.0*	31.7	0.5	0.7	-0.22
Cn1nc(-c2ccc(OCC(=O)Nc3ccccc3)cc2)c2ccccc2c1=O	81.4*	67.9*	0.2	0.3	-1.1
COC(=O)c1ccc(/C=N\NC(=O)c2ccc(C)cc2Cl)cc1	11.9	39.3	0.9	0.6	-0.21
Cc1ccc2c(c1)nnn2C1CCN(CC(=O)NCCc2nc3ccccc3[nH]2)CC1	21.7	23.9	0.8	0.8	1.64
CCOc1ccccc1NC(=S)NCc1ccco1	87.2*	-31.4	0.1	1.3	-0.21
O=C(CCn1cccc1)Nc1cccc(F)c1	50.0*	7.2	0.5	0.9	0.08
CC(=O)N=c1sc2nc3ccccc3nc2n1N(C(C)=O)C(C)=O	-18.5	-21.5	1.2	1.2	0.33
CC(C)CC(c1nnnn1C1CCCC1)N1CCN(c2ccccc2F)CC1 (stereo not drawn)	-1.0	9.1	1	0.9	-1.24
COc1ccc(C2SCC(=O)N2c2c(C)n(C)n(-c3ccccc3)c2=O)c(OC)c1 (stereo not drawn)	55.3*	13.8	0.4	0.9	0.77
O=C(NC1(C(F)(F)F)NC(=O)N(Cc2cccnc2)C1=O)c1cccs1 (stereo not drawn)	52.3*	37.3	0.5	0.6	1.44
CC(C)N(O)C(=O)NC(C)(C)C	-3.2	8.4	1	0.9	0.12
N#Cc1c(/N=C/c2cccs2)sc2c1CCCCC2	69.8*	94.0*	0.3	0.1	-0.19
COCCN(Cc1cc2ccc(C)cc2n2nnnc12)Cc1nnnn1C(C)(C)C	nt	nt	nt	nt	0.36
Fc1ccc(-c2nn3c(C4COc5ccccc5O4)nnc3s2)cc1 (stereo not drawn)	6.8	49.0	0.9	0.5	0.57
COc1ccc(C(=O)Nc2cc(C)nc3ccccc23)cc1OC	36.1	24.1	0.6	0.8	1.12
CC(C)CC(/C(O)=C(\C#N)c1nc2ccccc2[nH]1)N1C(=O)c2ccccc2C1=O (stereo not drawn)	96.2*	94.7*	0	0.1	-2.61
O=C(NC(NC(=S)Nc1cccc(Cl)c1)C(Cl)(Cl)Cl)OCc1ccccc1 (stereo not drawn)	60.4*	65.8*	0.4	0.3	-1.39
O=C(O)CNC1=NCCC1	-19.9	-14.9	1.2	1.1	nt
SMILES	CYP2C19 inh	CYP2C9 inhib	CYP2C19 activ	CYP2C9 activ	PTK2B oligo ant
Cc1ccc(S(=O)(=O)NC(CC(C)C)C(=O)Oc2ccc3c4c(c(=O)oc3c2)CCC4)cc1 (stereo not drawn)	31.4	23.7	0.7	0.8	-2.72
O=C(Oc1ccc2ccccc2c1Br)N1CCCCCC1	-8.6	-24.0	1.1	1.2	-0.12
O=C(Cn1c(=O)oc2cc(S(=O)(=O)N3CCCC3)ccc21)NCc1ccccn1	-13.8	42.3	1.1	0.6	nt
CCC(C)c1ccc(OCCn2cc(/C=N/NC(=O)CSc3nnc(C)s3)c3ccccc32)cc1 (stereo not drawn)	12.4	16.5	0.9	0.8	-0.95
COCCOC(=O)c1c(C)oc2ccc(NS(=O)(=O)c3ccc(C(=O)O)cc3)cc12	0.5	12.9	1	0.9	-0.37
CCCC(=O)Nc1cccn(Cc2ccccc2Br)c1=O	92.4*	43.4	0.1	0.6	1.04
